These results are taken from PubChem BioAssay (NCATS).

Structures are written as SMILES. A number with no mark means an inactive call. Results filed as inconclusive are left out. The source made the active and inactive calls. Unless noted, calls come from the whole dose curve; as a rule, active = well fitted curve in the direction sought with a large enough effect; inconclusive = small, poorly fitted or top-dose-only effect, or another doubt; inactive = no such curve, though single readings can be large; an effect the other way counts as inactive or inconclusive.

The test system of one experiment is SKOV3. Briefly: Primary qHTS to identify gynecologic anti-cancer compounds using libraries of approved drugs and bioactive compounds (AID 1345084). Note: nearly all actives have a fitted effect of over 55% in size. Note: potency is the fitted concentration of half-maximal effect. As to conditions: Gynecologic cancer cell panel viability, ATPlite luminescence, 48 h; series mostly up to 57.5 µM. Summed up: (§1)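 Cell viability after 48 h drug treatment, ATPlite luminescence readout; five doses.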
(Quantitative high-throughput screening tests each substance at several concentrations.)

In the next experiment the test system is Tov112D. The experiment is described as above. As to conditions: Gynecologic cancer cell panel viability, ATPlite luminescence, 48 h; series mostly up to 57.5 µM. An outline of the steps: as §1
In general terms: In ATP-based viability assays light output follows the ATP content of the culture.

The subject of the next experiment is Tov-21-G. The description is as above. To be noted: Gynecologic cancer cell panel viability, ATPlite luminescence, 48 h; series mostly up to 57.5 µM. An outline of the steps: as §1
The nature of experiment [1]: qHTS assay to identify inhibitors of the type 1 interferon - major histocompatibility complex class I in skeletal muscle: Counter screen cell viability and HiBit confirmation (AID 1347412). For activity change, negative = inhibition: % is set by controls: 0 for no effect and ±100 for the full control effect. For all read-outs here: nearly all actives have a fitted effect of over 60% in size. Note: potency is the fitted concentration of half-maximal effect. As to conditions: iHSKM muscle cells + IFN-b, HiBiT or CellTiter-Glo, 24 h; for activity change, negative = inhibition: at 45.9 µM (top of the series). An outline of the steps: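 CRISPR HLA-B*08:01-HiBit immortalized human myoblasts (C25cl48) stimulated with 4 ng/ml IFN-beta and compounds (12-point 1:3, top 46 uM final) for 24 h at 37 C. Duplicate plates read by HiBit lytic luminescence or CellTiter Glo ATP.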

Experiment [2] deals with Nuclear receptor subfamily 1 group I member 2 (Rattus norvegicus) (UniProt Q9R1A7). Briefly: qHTS assay for small molecule activators of the rat pregnane X receptor (rPXR) signaling pathway (AID 651751; call rule not given here; note: 0% is about no effect). As to conditions: rPXR reporter cells, luciferase (One-Glo), 24 h.
Chain of Nuclear receptor subfamily 1 group I member 2 (Rattus norvegicus) (Q9R1A7 whole entry, looked up): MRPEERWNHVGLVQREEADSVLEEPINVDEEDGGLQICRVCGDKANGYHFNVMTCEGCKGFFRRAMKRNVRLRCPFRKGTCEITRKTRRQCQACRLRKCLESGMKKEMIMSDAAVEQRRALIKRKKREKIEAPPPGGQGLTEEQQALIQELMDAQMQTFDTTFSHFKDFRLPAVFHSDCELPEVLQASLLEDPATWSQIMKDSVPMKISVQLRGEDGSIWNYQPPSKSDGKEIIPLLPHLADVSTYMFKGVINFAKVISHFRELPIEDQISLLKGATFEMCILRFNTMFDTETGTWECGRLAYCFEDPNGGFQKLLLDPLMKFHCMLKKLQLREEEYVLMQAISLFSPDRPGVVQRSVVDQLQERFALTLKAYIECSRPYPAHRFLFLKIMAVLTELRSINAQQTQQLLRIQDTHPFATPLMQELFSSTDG
Experiment [3] in a line: qHTS assay for small molecule activators of the human pregnane X receptor (PXR) signaling pathway (AID 720659; call rule not given here; note: 0% is about no effect).
Experiment [4] is described as follows: Drug repurposing screens with cells derived from glioblastoma tumor samples (AID 1345199). Note: % is set by controls: 0 for no effect and ±100 for the full control effect; nearly all actives have a fitted effect of over 40% in size. To be noted: GBM patient neurospheres viability, ATP luminescence, 48 h. Summed up:
(§2)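 Primary testing used CD133+ neurospheres from four GBM patients, seven concentrations, 48 h exposure and ATP-based viability; confirmation added three slower-growing patient lines.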

The subject of another experiment is astro. The experiment is described as above. As to conditions: viability, ATP luminescence, 48 h; series mostly up to 45.9 µM. An outline of the steps: as §2

Regarding `NCC(=O)Nc1ccc(-n2nc(C(F)(F)F)cc2-c2ccc3c(ccc4ccccc43)c2)cc1`, the Potency entry in the experiment with SKOV3 and with Tov112D was “inactive” throughout.

Consider `Cc1cnc(-c2cnc(NCCNc3ccc(C#N)cn3)nc2-c2ccc(Cl)cc2Cl)[nH]1`, for which the Potency entry in the experiment on SKOV3, in the experiment with Tov-21-G and in the experiment on Tov112D was “inactive” in each case.

Consider `O=C(c1cncc(Br)c1)N1CCC(N2CCCC2)CC1`, for which the Potency entry with SKOV3, in the experiment with Tov-21-G and in the experiment with Tov112D was “inactive” in each case.

In the case of `Cn1c2ccccc2c2c3c(c4c5ccccc5n(CCC#N)c4c21)CNC3=O`, in the experiment on SKOV3, the Potency is 17.8 µM (active). In the experiment with Tov112D, the Potency entry was “inactive”.

Take `C#Cc1cccc(Nc2ncnc3cc(OC)c(OCCCCCCC(=O)NO)cc23)c1`: the Potency in the experiment with SKOV3 is 8.91 µM (active); with Tov-21-G it was 10 µM (active); in the experiment on Tov112D, 7.08 µM (active); in experiment [1] (HiBiT), 2.49 µM (active). Further, the activity change, negative = inhibition in experiment [1] (Viability) is -17%.

Consider `CNC(=O)c1ccccc1Nc1nc(Nc2ccc(N3CCOCC3)cc2OC)ncc1Cl`, for which the Potency with SKOV3 was 11.2 µM (active); in the experiment on Tov-21-G, 12.6 µM (active); in experiment [1] (HiBiT), 1.4 µM (active).

Turning to `Clc1cccc(-n2nnnc2NCc2ccccc2Oc2ccccn2)c1Cl`, the Potency entry with SKOV3, in the experiment on Tov-21-G and in the experiment with Tov112D was “inactive” throughout.

As for `Cc1ccc(CN2CCNCC2)cc1NC(=O)CNc1ccc(F)c(F)c1`, the Potency result in the experiment on SKOV3, with Tov-21-G and in the experiment on Tov112D was “inactive” each time.

On to `O=C(Nc1cc(C(F)(F)F)cc(C(F)(F)F)c1)c1cc(Cl)ccc1O`, for which the Potency in the experiment with SKOV3 was 3.55 µM (active); with Tov-21-G it was 8.91 µM (active); with Tov112D, 3.55 µM (active); in experiment [1] (HiBiT), 15.7 µM (active).

For the compound `O=C(O)CCCc1c[nH]c2ccccc12`, the Potency entry with SKOV3, in the experiment on Tov-21-G and with Tov112D was “inactive” in each case. Also, in experiment [2], the max response is -0.908%. In experiment [3], the call was inactive.

With `CCn1nnc2c(N3CCOCC3)nc(-c3ccc(NC(=O)Nc4ccc(C(=O)N5CCN(C)CC5)cc4)cc3)nc21`, the Potency was 0.316 µM (active) in the experiment with SKOV3, 0.224 µM (active) in the experiment with Tov-21-G and 0.991 µM (active) in experiment [1] (Viability).

Take `COc1cccc(Nc2c(C(N)=O)cnc3c(C)cc(S(=O)(=O)c4cccc(C(=O)N(C)C)c4)cc23)c1`: the Potency result in the experiment with SKOV3, in the experiment on Tov-21-G and in the experiment with Tov112D was “inactive” throughout.

As for `CCNC(=O)Nc1ccc2ncc(Nc3ccc(C)cc3)nc2n1`, the Potency entry with SKOV3, in the experiment on Tov-21-G and in the experiment on Tov112D was “inactive” each time.

As for `CS(=O)(=O)N1CCN(Cc2cc3nc(-c4cccc5[nH]ncc45)nc(N4CCOCC4)c3s2)CC1`, the Potency in the experiment on SKOV3 is 2.51 µM (active). For the same compound, the Potency entry in the experiment with Tov112D is “inactive”.

As to `COc1cc2c(Nc3ccc(NC(=O)c4ccccc4)cc3)ncnc2cc1OCCCN1CCOCC1`, in the experiment with SKOV3, the Potency is 11.2 µM (active). The Potency result in the experiment on Tov112D was “inactive”.

Turning to `Cc1ccc(C(=O)Nc2ccc(CN3CCN(C)CC3)c(C(F)(F)F)c2)cc1C#Cc1cnc2cccnn12`, the Potency in the experiment on SKOV3 is 10 µM (active); with Tov-21-G, 7.08 µM (active); in the experiment on Tov112D it was 7.94 µM (active); in experiment [1] (HiBiT) it was 6.25 µM (active); in experiment [1] (Viability) it was 15.7 µM (active).

As for `COc1cc(C(=O)NS(=O)(=O)c2ccccc2C)ccc1Cc1cn(C)c2ccc(NC(=O)OC3CCCC3)cc12`, the Potency entry in the experiment with SKOV3, in the experiment on Tov-21-G, in the experiment with Tov112D and in the experiment with astro was “inactive” throughout. Also, the activity, negative = cell killing in experiment [4] (at 45.9 µM (top of the series), tumour line B) was -14.2%; in experiment [4] (at 45.9 µM (top of the series), tumour line D) it was -15.9%; in experiment [4] (at 46.1 µM (top of the series), tumour line C), 5.07%.

In the case of `Fc1cc(-c2cccc3ncc(-c4cnn(C5CCNCC5)c4)nc23)cc(F)c1CN1CCOCC1`, the Potency with SKOV3 is 12.6 µM (active); with Tov-21-G, 11.2 µM (active); in experiment [1] (HiBiT) it was 19.8 µM (active).

In the case of `COC(=O)c1ccc2c(C(=Nc3ccc(N(C)C(=O)CN4CCN(C)CC4)cc3)c3ccccc3)c(O)[nH]c2c1`, the Potency entry in the experiment on SKOV3 and in the experiment on Tov112D was “inactive” throughout.

For `C1Cc2[nH]nc(-c3nn[nH]n3)c2C1`, the Potency entry in the experiment with SKOV3, with Tov-21-G and in the experiment with Tov112D was “inactive” in each case.

Turning to `CNC(=O)CN1CCC(Oc2cc3c(Nc4cccc(Cl)c4F)ncnc3cc2OC)CC1`, the Potency with SKOV3 is 14.1 µM (active). Moreover, the Potency entry in the experiment with Tov112D is “inactive”.

As to `C=CC(=O)Nc1cccc(Oc2nc(Nc3ccc(N4CCN(C)CC4)cc3)ncc2Cl)c1`, the Potency was 3.16 µM (active) in the experiment on SKOV3, 8.91 µM (active) in the experiment with Tov-21-G, 5.62 µM (active) in the experiment with Tov112D and 22.2 µM (active) in experiment [1] (HiBiT).

`O=C1CCC[C@@H]2[C@H]3CCC[N+]4([O-])CCC[C@@H](CN12)[C@@H]34` (stereo partly drawn): the Potency result with SKOV3, in the experiment on Tov-21-G and in the experiment with Tov112D was “inactive” each time.

On to `CC(C)(C)c1cc(NC(=O)Nc2ccc(-c3cn4c(n3)sc3cc(OCCN5CCOCC5)ccc34)cc2)no1`, for which the Potency result with SKOV3, in the experiment with Tov-21-G and in the experiment on Tov112D was “inactive” throughout.

Turning to `CN(C)Cc1c(C(=O)NCCOc2ccc(C(=O)NO)cc2)oc2ccccc12`, the Potency in the experiment with SKOV3 is 7.08 µM (active); in the experiment on Tov-21-G, 7.94 µM (active); in the experiment on Tov112D it was 3.16 µM (active); in experiment [1] (HiBiT) it was 0.787 µM (active). The activity change, negative = inhibition in experiment [1] (Viability) is -5.27%.

With `O=C(Nc1cn[nH]c1-c1nc2ccc(CN3CCOCC3)cc2[nH]1)NC1CC1`, the Potency with SKOV3 was 10 µM (active); in the experiment with Tov-21-G it was 2.24 µM (active); with Tov112D, 11.2 µM (active); in experiment [1] (HiBiT), 1.98 µM (active). Also, the activity change, negative = inhibition in experiment [1] (Viability) was 61.5%.
